Results from PMC4336329 (PLoS ONE, 2015).
Out of some 310,000 compounds screened, about 14,000 (4.5%) showed an effect of 50% or more. The effect is printed as a negative number. The sample as a whole holds a higher share of strong results than the screen did.

Target: human ether-à-go-go-related gene (hERG) potassium channel (human, UniProt Q12809)
Experiment: primary screen, population patch clamp on CHO cells stably expressing hERG; higher = less effect of the substance
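Also: peak tail current of the secondary pulse compared with the same well before compound.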

Chain of human ether-à-go-go-related gene (hERG) potassium channel (Q12809 whole entry, looked up): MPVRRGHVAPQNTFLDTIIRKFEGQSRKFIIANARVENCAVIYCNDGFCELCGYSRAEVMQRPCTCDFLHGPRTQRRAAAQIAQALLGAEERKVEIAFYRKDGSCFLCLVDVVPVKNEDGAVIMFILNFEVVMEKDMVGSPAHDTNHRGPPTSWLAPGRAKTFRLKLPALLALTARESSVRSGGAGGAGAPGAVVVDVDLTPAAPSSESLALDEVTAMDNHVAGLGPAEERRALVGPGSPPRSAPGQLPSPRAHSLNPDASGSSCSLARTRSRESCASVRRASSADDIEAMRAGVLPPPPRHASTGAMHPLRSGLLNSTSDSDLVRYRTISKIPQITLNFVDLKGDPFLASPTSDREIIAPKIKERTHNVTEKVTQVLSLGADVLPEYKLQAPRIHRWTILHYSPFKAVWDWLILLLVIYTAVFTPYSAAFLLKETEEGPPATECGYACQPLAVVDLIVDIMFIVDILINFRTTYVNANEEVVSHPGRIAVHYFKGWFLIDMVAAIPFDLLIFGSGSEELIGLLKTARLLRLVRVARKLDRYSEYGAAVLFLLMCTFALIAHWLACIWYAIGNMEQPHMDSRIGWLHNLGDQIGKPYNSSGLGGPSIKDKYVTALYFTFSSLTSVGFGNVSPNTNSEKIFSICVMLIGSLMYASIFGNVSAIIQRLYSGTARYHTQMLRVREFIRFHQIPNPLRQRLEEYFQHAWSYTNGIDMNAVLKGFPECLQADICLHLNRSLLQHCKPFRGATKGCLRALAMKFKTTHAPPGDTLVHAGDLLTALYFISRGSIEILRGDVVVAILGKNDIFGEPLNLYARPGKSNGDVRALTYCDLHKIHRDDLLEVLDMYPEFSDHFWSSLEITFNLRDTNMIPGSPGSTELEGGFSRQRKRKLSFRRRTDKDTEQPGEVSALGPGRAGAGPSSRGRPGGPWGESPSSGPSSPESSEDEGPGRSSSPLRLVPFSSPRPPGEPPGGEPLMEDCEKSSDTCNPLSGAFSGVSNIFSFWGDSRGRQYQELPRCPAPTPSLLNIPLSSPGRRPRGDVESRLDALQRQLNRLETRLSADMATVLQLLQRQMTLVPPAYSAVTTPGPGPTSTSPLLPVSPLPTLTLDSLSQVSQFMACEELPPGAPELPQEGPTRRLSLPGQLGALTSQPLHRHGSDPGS

SMILES	hERG current change (%, negative = inhibition) at 10uM [%]
O=C(/C=C/c1ccc([N+](=O)[O-])s1)N1CCCCC1	-38.7
Clc1ccc(SCCOCCN2CCCCC2)cc1.O=C(O)C(=O)O	-82
Cc1nn(Cc2ccc(Cl)cc2Cl)c(C)c1NC(=O)CCl	-60.9
NC(=O)CSc1ncc(-c2ccc([N+](=O)[O-])cc2)[nH]1	-14.6
CCOC(=O)N1CCN(CC(=O)Nc2cc3c(cc2C(C)=O)OCO3)CC1	-1.3
COc1ccccc1N1CCN(C(=O)c2cc(-c3ccc(F)cc3)[nH]c2C)CC1	-64.5
Cc1cc(C)cc(NC(=S)NCc2ccc(S(N)(=O)=O)cc2)c1	8.2
Cc1cc(N2CC(C)OC(C)C2)n2cc(-c3ccccc3)nc2n1 (stereo not drawn)	-61.7
CCN1CCCC1CNC(=O)Cn1ncc2c(=O)oc3ccc(C)cc3c21 (stereo not drawn)	-2.33
COc1ccc(N(C(=O)c2ccc(F)cc2)C2=CC3CCC(C2)N3C)cc1.Cl (stereo not drawn)	-71.5
O=C(N/C(=C\c1ccc2c(c1)OCO2)C(=O)N1CCOCC1)c1cccs1	-42.8
CS(=O)(=O)N(Cc1ccccc1)c1ccc(C(=O)NCCSCc2ccco2)cc1	-18
Cc1ccc(OCCCN2CCOCC2)cc1	13.3
CC(=O)N/C(=C\c1ccccc1)C(=O)OCC(=O)c1ccccc1	9.41
O=S(=O)(Nc1ccccn1)c1ccc(-n2cccn2)cc1	21.3
CCC1CCCCN1CCCNC(=O)c1ccc(CS(=O)(=O)c2ccccc2OC)o1 (stereo not drawn)	6.46
CCN(CC)CCCn1c2c(c(SCC(=O)Nc3cc(C)on3)nc1=O)CCC2	-2.43
O=C(N/N=C/C(Br)=C/c1ccccc1)C1CC1	32.2
CC1(C)CC(NC(=S)NC(=O)c2cc(Br)ccc2Cl)CC(C)(C)N1	-53.3
COc1ccc(-c2cc(N3CCCC3)n3ncnc3n2)cc1	-64.5
Cn1c(C(C#N)/C(=N\S(=O)(=O)c2cccs2)c2ccccc2)nc2ccccc21 (stereo not drawn)	2.46
CSc1ccccc1C(=O)Nc1cc2c(cc1C(=O)O)OCCCO2	18.2
COc1ccccc1CN1CCc2c([nH]c3ccccc23)C1	-23
COc1ccccc1NC(=O)CN1CCN(CC(=O)Nc2ccc3c(c2)OCCO3)CC1	-34.4
Cc1ccc(-c2nc(N/N=C/c3ccncc3)c3ccccc3n2)cc1	3.06
N#Cc1c(-c2ccccc2)nc(-c2ccncc2)[nH]c1=O	-71.5

SMILES	hERG current change (%, negative = inhibition) at 10uM [%]
O=C(C1CCCN(Cc2nc(-c3ccc(Cl)cc3)no2)C1)N1CCOCC1 (stereo not drawn)	1.39
CCOC(=O)C1CCCN(C(=O)CS(=O)(=O)Cc2ccccc2)C1 (stereo not drawn)	15.3
Cc1c(CC(=O)N2CCN(C(=O)C3COc4ccccc4O3)CC2)c(=O)oc2cc(O)ccc12 (stereo not drawn)	-44.7
Cc1c(CN2CCc3c([nH]c4ccccc34)C2CC(C)C)cnn1C (stereo not drawn)	-36
O=C(NC1CC1)C1=C[C@H](c2ccc(C(F)(F)F)cc2)C[C@H](OCc2ccc(CO)cc2)O1	-42.7
COc1ccc(CCNC(=O)CCCCC(=O)NCCc2ccc(OC)c(OC)c2)cc1OC	4.7
COc1ccc(CNC(=O)CN2CCN(c3cccc(C)c3C)CC2)cc1	-8.46
O=c1c2ccccc2nc(-c2ccccc2)n1CCCn1ccnc1	-31.9
CCCCCc1cc(=O)oc2c(C(CCN3CCCC(C)C3)c3ccc4c(c3)OCO4)c(OC)cc(OC)c12 (stereo not drawn)	-7.33
Nc1nc(-c2ccco2)nn1C(=O)CCc1ccccc1	-0.902
Cc1ccccc1OCC(=O)N1CCC2(CC1)CC(=O)c1ccccc1O2	-57.5
O=C(c1ccc(COc2ccccc2Cl)o1)N1CCCC1	-23.6
CC(=O)Nc1ccc(SC[C@H](Cc2ccccc2)N2CC[C@@H](C)CCC2=O)cc1	-8.11
COc1ccc(NC(=O)c2ccc3c(=O)n4c(nc3c2)CCCCC4)cc1	-40
CCCc1cc(=O)oc2cc(OCC(=O)N3CCN(C(=O)C4COc5ccccc5O4)CC3)ccc12 (stereo not drawn)	-65.9
O=S(=O)(NCCc1ccncc1)c1ccccc1	4.04
CCCOC(=O)C1=C(C)NC2=C(C(=O)C(C(=O)OC)C(C)C2)C1c1ccc(N(CC)CC)cc1 (stereo not drawn)	-5.21
O=C(Cc1ccc(Br)cc1)N1CCN(C(=O)c2ccco2)CC1	-32.3
COc1ccc(OC)c(C(=O)Cn2nnc3ccccc3c2=O)c1	9.14
COc1ccc(C2=NN(c3ccccc3)C(c3cn(CCC(=O)O)nc3-c3ccccc3)C2)cc1 (stereo not drawn)	1.09
Cn1c(=O)n(C)c2cc([N+](=O)[O-])c(N3CCN(C(=O)c4ccccc4Br)CC3)cc21	-70.6
CSc1nc(-c2ccccc2)nc(N2CCCC2)c1C(C)=O	-10.8
Cc1ccc(/C=C/C(=O)Nc2cccc(S(=O)(=O)N3CCOCC3)c2)o1	-19.9
O=c1c2cn[nH]c2[nH]c(=S)n1-c1ccccc1F	24.8
Cc1ccc(OCCn2c(NC(=O)c3ccco3)nc3ccccc32)cc1	-5.24
